In PubChem BioAssay (EPA / NIEHS):
Several values for one entry are separate records, joined by “and”; a condition that tells them apart may be missing. Equal entries are not always repeated. Records with an inconclusive call do not appear. Some compounds were tested as several samples or in several runs, with calls that do not always agree. Activity calls are given as the source filed them. How the source made its calls, unless noted: active means hit-call score of the fitted dose curve at least 0.9, where 1 is the maximum; inactive means score below 0.9.

Tests used:
[1] = CCTE_Shafer_MEA_dev_network_spike_number: CCTE's Neural Network Formation Assay for Number of Network Spikes, Shafer Lab (AID 2284048);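 further: synchronized bursts across electrodes counted on days 5 7 9 12 and integrated as AUC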;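 on AC50: fit as a loss of signal meaning fewer network spikes than DMSO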
Procedure, shortened: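 Primary rat cortical neurons were seeded at 1.5 x 10^5 cells/well on PEI-coated 16-electrode MEA wells with laminin, exposed from plating day 0, compound renewed at DIV 5 and 9. Network spikes were recorded on days 5, 7, 9, 12 and summarized as trapezoidal AUC versus DMSO.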

[2] = CCTE_Shafer_MEA_dev_network_spike_peak: CCTE's Neural Network Formation Assay for Mean Number of Electrodes in Network Spike, Shafer Lab (AID 2284049);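 on AC50: fitted for loss of signal meaning fewer electrodes in network spikes than DMSO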
Procedure, shortened: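 Continuous 12-day exposure of rat cortical cultures, starting at plating, on MEA plates. Endpoint: electrodes participating in network-spike peaks, AUC across DIV 5–12, DMSO as negative control.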

[3] = CCTE_Shafer_MEA_dev_spike_duration_mean: CCTE's Neural Network Formation Assay for Mean Spike Duration, Shafer Lab (AID 2284051);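 further: mean network spike duration pooled as area under curve over DIV 5 to 12 recordings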;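 on AC50: potency for a decrease in mean network spike duration versus DMSO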
Procedure, shortened: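 Spontaneous activity was recorded on days 5, 7, 9 and 12 from rat cortical cultures grown on microelectrode arrays and dosed continuously from day 0, with media and compound renewed after the DIV 5 and 9 recordings. Network-spike duration was collapsed by area under the curve.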

[4] = CCTE_Shafer_MEA_dev_network_spike_duration_std: CCTE's Neural Network Formation Assay for Standard Deviation of Network Spike Duration, Shafer Lab (AID 2284052);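 further: hits are decreases in network spike duration SD versus DMSO vehicle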
Procedure, shortened: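 Network spike duration variability was collapsed across recordings on days 5, 7, 9 and 12 by trapezoidal area-under-curve and fitted downward against DMSO. Cultures were rat cortical neurons on PEI-coated MEA plates, dosed continuously from plating, refed with compound DIV 5/9.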

[5] = CCTE_Shafer_MEA_dev_per_network_spike_spike_number_mean: CCTE's Neural Network Formation Assay for Mean Number of Spikes in a Network Spike, Shafer Lab (AID 2284053);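 on AC50: fitted as decrease in spikes per network spike relative to DMSO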
Procedure, shortened: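 Mean spike count within each network spike, taken in a 0.05 s window at its peak, was recorded on days 5, 7, 9 and 12 and integrated as trapezoidal area under the curve. Rat cortical cultures on MEA plates received continuous compound from day 0, refreshed at medium changes on DIV 5 and 9.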

[6] = CCTE_Shafer_MEA_dev_per_network_spike_spike_percent: CCTE's Neural Network Formation Assay for Percent of Spikes in a Network Spike, Shafer Lab (AID 2284054)
Procedure, shortened: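 Primary rat cortical neurons on 16-electrode MEA wells (PEI-coated, laminin at plating), exposed from day 0 with renewal at DIV 5 and 9; spikes within 0.05 s of network-spike peaks over total spikes, AUC across days 5, 7, 9, 12.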

[7] = CCTE_Shafer_MEA_dev_LDH: CCTE's Lactate Dehydrogenase Assay for Cytotoxicity in the Neural Network Formation Assay, Shafer Lab (AID 2284068; active means hit-call score of the fitted dose curve at least 0.9, where 1 is the maximum;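 further: exposure for twelve days from plating with re-dosing on DIV 5 and 9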)
Procedure, shortened: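 Primary rat cortical neurons were cultured on PEI-coated MEA plates and exposed from plating through day 12, with compound renewed at medium changes on DIV 5 and 9. LDH activity was read spectrophotometrically; loss of signal versus DMSO indicates reduced viability.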

[8] = CCTE_Shafer_MEA_dev_AB: CCTE's Alamar Blue Assay for Cytotoxicity in the Neural Network Formation Assay, Shafer Lab (AID 2284083; active means hit-call score of the fitted dose curve at least 0.9, where 1 is the maximum;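 further: resazurin reduction fluorescence as viability of cultured neurons; twelve days of exposure from plating with re-dosing on DIV 5 and 9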)
Procedure, shortened: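 Resazurin fluorescence, relative to DMSO, gauges viability after twelve days of exposure that began at plating of rat cortical neurons (1.5 x 10^5 cells/well, 48-well MEA); treatment renewed with full medium exchange on DIV 5 and 9.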

[9] = CCTE_Shafer_MEA_dev_mutual_information_norm: CCTE's Neural Network Formation Assay for Mutual Information Normalization, Shafer Lab (AID 2284091);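 on AC50: mutual information between electrodes summarised as area under curve across four recording days; potency is for a decrease in mutual information relative to DMSO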
Procedure, shortened: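 Rat cortical cultures, 48-well MEA, continuous exposure DIV 0–12 with full media/compound change DIV 5 and 9. Readout: inter-electrode mutual information, AxIS adaptive spike detection; AUC across DIV 5/7/9/12 recordings; DMSO baseline, negative fitting direction.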

[10] = CCTE_Shafer_MEA_dev_correlation_coefficient_mean: CCTE's Neural Network Formation Assay for Mean Correlation Coefficient, Shafer Lab (AID 2284093);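 on AC50: well mean pairwise spike train correlation integrated as AUC over recording days 5 to 12; potency fitted for loss of correlation relative to DMSO vehicle wells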
Procedure, shortened: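 Primary rat cortical neurons on PEI-coated 48-well MEA plates (16 electrodes/well) were exposed from plating day 0 through DIV12, with compound renewed at DIV5 and 9. Pairwise spike correlations were averaged per well; trapezoidal AUC across DIV5, 7, 9, 12.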

[11] = CCTE_Shafer_MEA_acute_AB: CCTE's Alamar Blue Assay for Cytotoxicity in the Neural Acute Assay, Shafer Lab (AID 2284069; active means hit-call score of the fitted dose curve at least 0.9, where 1 is the maximum;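 further: active compounds lower the viability signal compared with DMSO wells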)
Procedure, shortened: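 Resazurin reduction (CellTiter Blue, 1:6 in fresh medium) read at ex 544/em 590 nm marks viability loss relative to DMSO. Cells: primary rat cortical neuron networks on microelectrode arrays, treated after baseline recording at 13 or 15 days in vitro.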

[12] = CCTE_Shafer_MEA_acute_LDH: CCTE's Lactate Dehydrogenase Assay for Cytotoxicity in the Neural Acute Assay, Shafer Lab (AID 2284086; active means hit-call score of the fitted dose curve at least 0.9, where 1 is the maximum;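 further: active means LDH release rises above DMSO vehicle level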)
Procedure, shortened: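 Primary rat cortical neurons on 48-well MEA plates, treated on day 13 or 15 post-plating. After the 40-min recording with compound, medium LDH release was read by absorbance at 490 nm. Gain of signal was fitted against DMSO negative control.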

[13] = IUF_NPC1b_proliferation_BrdU_72hr: Leibniz Research Institute for Environmental Medicine (IUF) 72-hour Neural Progenitor Cell Bromodeoxyuridine (BrdU) Proliferation Assay (NPC1b) (AID 2284207)
Procedure, shortened: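 hNPC spheres (primary, GW 16-19 fetal cortex), single sphere/well, EGF+FGF medium; 72 h compound, no renewal; BrdU pulse last 16 h; luminescent ELISA; activity vs DMSO baseline; growth-factor withdrawal as positive control.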

[14] = IUF_NPC1a_proliferation_area_72hr: Leibniz Research Institute for Environmental Medicine (IUF) 72-hour Neural Progenitor Cell Proliferation Area Assay (NPC1a) (AID 2284208)
Procedure, shortened: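 Spheres of 0.3 mm are plated singly in growth-factor medium and exposed from day 0. After three days at 37C and 5% CO2, sphere area is measured by phase contrast imaging, with activity referenced to DMSO.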

[15] = UKN5_HCS_SBAD2_cell_viability: Viability Assessment in the University of Konstanz (UKN) Leist Lab Neurite Outgrowth Assay in human iPSC-derived immature Dorsal Root Ganglia Neurons (UKN5) (AID 2284056)
Procedure, shortened: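 iPSC-derived immature peripheral neurons (SBAD2) seeded on Matrigel with CHIR99021, SU5402 and DAPT, dosed 1 h later for 24 h. Viability from Hoechst H-33342 and calcein-AM live staining, high-content imaging; bidirectional fit versus DMSO.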

[16] = UKN5_HCS_SBAD2_neurite_outgrowth: University of Konstanz (UKN) Leist Lab Neurite Outgrowth Assay in human iPSC-derived immature Dorsal Root Ganglia Neurons (UKN5) (AID 2284070); conditions: actives raise or lower the signal
Procedure, shortened: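 Human iPSC-derived immature DRG neurons (SBAD2) on Matrigel with CHIR99021 (1.5 uM), SU5402 (5 uM), DAPT (5 uM); compounds added 1 h post-seeding for 24 h. Calcein-AM neurite area imaged; bidirectional fit vs DMSO.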

[17] = UKN2_HCS_IMR90_neural_migration: University of Konstanz (UKN) Leist Lab Neural Crest Cell Migration Assay in human induced IMR90 Pluripotent Stem Cells (UKN2) (AID 2284204); conditions: actives raise or lower the signal
Procedure, shortened: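 iPSC-derived IMR90 neural crest cells on PLO/laminin/fibronectin were seeded around silicone stoppers; after stopper removal, migration in N2-S medium with EGF and FGF ran 24 h before 24 h chemical exposure. Calcein-AM/Hoechst high-content imaging; bidirectional fit versus DMSO.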

[18] = UKN4_HCS_LUHMES_neurite_outgrowth: University of Konstanz (UKN) Leist Lab Neurite Outgrowth Assay in human LUHMES cells (UKN4) (AID 2284206); conditions: actives raise or lower the signal
Procedure, shortened: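 LUHMES neuronal precursors differentiated 2 days, replated without cAMP/GDNF, then exposed to chemicals for 24 h. Neurite area imaged by high-content microscopy after calcein-AM staining; Hoechst H-33342 marks viability. Bidirectional fit versus DMSO.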

Measured: AC50

c1ccc2c(c1)-c1cccc3c1c-2cc1ccccc13
inactive: [1] | [4] | [5] | [6] | [7] | [8] | [10]
active: [2] 6.22 µM | [3] 4.48 µM | [9] 1.35 µM

Cc1ncc([C@@H](CCCCCCc2ccc3c(n2)NCCC3)CC(=O)O)cn1
inactive: [11]

CCCc1ccccc1
inactive: [11] | [12]

NCC(F)(F)C(F)(F)C(F)(F)C(F)(F)F
inactive: [1] | [2] | [3] | [4] | [5] | [6] | [8] | [9] | [10]

CCOc1ccc2[nH]cc(C(=O)NCc3ccccc3)c(=O)c2n1
inactive: [1] | [2] | [3] | [4] | [5] | [6] | [8] | [9] | [10]

Cn1cc[nH]c1=S
active: [7] 46.6 nM
not listed: [11] | [12] | [15] | [16] | [17] | [18]
inactive: all other assays above

CCc1ccc(O)c(C(C)(C)C)c1
inactive: [11] | [12]

CC[C@H](C)C(=O)O[C@H]1C[C@H](O)C=C2C=C[C@H](C)[C@H](CC[C@@H](O)C[C@@H](O)CC(=O)O)[C@H]21
active: [1] 143 nM | [2] 3.06 µM | [3] 0.037 µM | [6] 1.88 µM | [8] 2.43 µM | [9] 1.97 µM | [10] 4.32 µM
inactive: [4] | [5] | [11]

FC(F)(F)C(F)(F)C(F)(F)C(F)(F)C(F)(F)C(F)(F)I
inactive: [1] | [2] | [3] | [4] | [5] | [6] | [9] | [10]

CCCCCCCC/C=C\CCCCCCCC(=O)OC[C@@H](O)[C@H]1OC[C@H](O)[C@H]1O
inactive: [11]

Nc1ccn([C@@H]2O[C@H](CO)[C@@H](O)[C@@H]2O)c(=O)n1
inactive: [15] | [17] | [18] | [13]
active: [1] 144 nM and 143 nM | [2] 160 nM and 623 nM | [3] 145 nM and 889 nM | [4] 65.6 nM and 636 nM | [5] 118 nM and 206 nM | [6] 179 nM and 84 nM | [7] 20.4 µM and 2.69 µM | [16] 1.2 µM | [8] 18.5 µM and 1.67 µM | [9] 89.3 nM and 97.6 nM | [10] 89.9 nM and 112 nM | [14] 109 nM

CCCC(CCC)C(=O)O
active: [5] 576 µM | [6] 488 µM | [15] 5 mM | [16] 5000 µM | [18] 7.76 mM | [13] 1.04 mM
not listed: [11] | [12] | [14]
inactive: all other assays above

c1ccc2cc3ccccc3cc2c1
inactive: [1] | [2] | [3] | [4] | [5] | [6] | [7] | [12] | [9] | [10]
active: [6] 0.218 µM

O=C(Cl)C(F)(F)C(F)(F)C(F)(F)C(=O)Cl
inactive: [1] | [2] | [3] | [4] | [5] | [6] | [8] | [9] | [10]
